# Test results from PubChem BioAssay (NCI).
# Compounds without any hit were thinned out: in the full panel of roughly 83,000, 20% have a hit.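 Note: values are percent growth. 100 is the growth of untreated cells, values between 100 and 0 indicate rising inhibition; between -100 and 0 indicates cell death.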 Unmarked numbers belong to inactive results. Activity calls are given as the source filed them. How the source made its calls: active means growth percent below 10; inactive means the rest.
# Tested on: HCT-15 colon
# Test: NCI-60 one-dose screen, 48 h (100 = growth as untreated, 0 = no growth, -100 = all killed)
# Conditions: 10 µM unless noted
row,Compound,growth
1,Cc1ccc(-c2csc(NC(=O)CN3CCN(c4cc5c(cc4F)c(=O)c(C(=O)O)cn5C4CC4)CC3)n2)cc1,10.2%
2,CCOC(=O)c1c(C)c2c(n1C)CSc1cc(C(=O)c3ccccc3)c(=O)[nH]c1-2,105% [100 µM]
3,CC(=O)N(N=Nc1ccccc1)c1cccc2ccccc12,17.1%
4,Cc1ccc(-c2nc(/C=C3/C(=O)Nc4ccccc43)c3ccccn23)cc1,26.5%
5,CC(C)c1ccc(NC(=O)Nc2ccc(NC(=O)CCCC(=O)NOCc3ccccc3)cc2)cc1,99.8%
6,C=C(C)[C@@H]1CC[C@]2(C(=O)OC)CC[C@]3(C)[C@H](CC[C@@H]4[C@@]5(C)C/C(=C/NC(N)=S)C(=O)C(C)(C)[C@@H]5CC[C@]43C)[C@@H]12,92.8%
7,COc1ccc(/C=C2\COc3ccc(O)c(O)c3C2=O)cc1,-19.4% (active)
8,Clc1ccc(CNc2c3ccccc3nc3ccccc23)cc1,23.3%
9,O=C(Nc1ncc(Cc2ccc(Cl)c(C(F)(F)F)c2)s1)c1ccc2nnsc2c1,40.4%
10,C/C(=C(/c1ccc(Cl)cc1)c1ccc(OCCN2CCCC2)cc1)c1ccc(Cl)cc1,42.1%
11,CC(C)CCNC(=O)Cn1cccc(NC(=O)OCc2ccccc2)c1=O,111%
12,Cc1nc2sc(C(=O)Nc3ccccc3)c(N)c2cc1C(=O)c1ccccc1,24.4%
13,COC(=O)c1c2c(c(C)[n+]([O-])c1C)C(=O)C(NCc1ccc(Cl)cc1)=CC2=O,39.6%
14,CCOC(=O)c1cn2ncnc(Oc3ccc(NC(=O)NC4CCCCC4)c(Cl)c3)c2c1C,69.4%
15,CS(=O)(=O)c1cccc(-c2c(-c3cccc(OS(N)(=O)=O)c3)nc3sccn23)c1,104%
16,O=C(NNc1nccc(Nc2ccc(S(=O)(=O)Nc3ccncc3)cc2)n1)c1ccccc1,107%
17,C[C@]12CC[C@@H]3c4ccc(O)c([N+](=O)[O-])c4CC[C@H]3[C@@H]1CCC2=O,94.4%
18,O=C(c1ccc(-c2nc(CSc3nc4ccccc4s3)no2)cc1)N1CCSCC1,68.5%
19,CCS/C(Nc1ccccc1)=C(\C#N)C(=O)N/N=C/c1ccc(Cl)cc1Cl,19.9%
20,c1ccc(C2=NN[C@H](c3cn(-c4ccccc4)nc3-c3ccccc3)C2)cc1,86.5%

row,Compound,growth
1,COc1cc(/C=C\c2cc(/C=C\c3ccc(O)c(OC)c3)n(C(=O)COc3ccc(Cl)cc3Cl)n2)ccc1O,9.52% (active)
2,Cc1ccccc1NC(=O)c1sc2nc(C)c(C(=O)/C=C/c3ccccc3)cc2c1N,-1.44% (active)
3,CC(C)n1cnc2c(=S)nc[nH]c21,102%
4,CCOC(=O)/C=C1\S/C(=N\Nc2cc(=O)[nH]c3ccc(Cl)cc23)N(c2ccccc2)C1=O,74.5%
5,COc1cc(-c2cc(-c3ccc(N(C)C)cc3)nc(N3CCC(O)CC3)c2C#N)cc(OC)c1OC,-41.1% (active)
6,CN1C(=O)/C(=C/c2ccc(C(=O)Nc3ncc(Cc4ccc(Cl)cc4)s3)cc2)SC1=S,21.7%
7,O=C1c2c(c3c4ccccc4[nH]c3c3ccc4ccccc4c23)C(=O)N1CCN1CCCCC1,25%
8,O=c1oc2c(cnc3ccccc32)cc1-c1ccsc1,107%
9,Cc1cccc2c1NC(=O)C2(c1ccc(O)cc1)c1ccc(O)cc1,49.3%
10,CC(=O)OCc1nc(C#N)c(N(C)C)o1,88.6%
11,CCN(CC)CCCN1C(=O)c2c(c(C)c3c(oc4cc(O)ccc43)c2C)C1=O,-79.2% (active)
12,CCOC(=O)c1c(C)nc2c(c1N)CC(=O)N2Cc1cc(F)cc(Cl)c1,80.5%
13,COc1ccc2nc(NC(=O)CSc3nnc4n3S(=O)(=O)c3ccccc3N4C)sc2c1,101%
14,CCOP(=O)(OCC)c1nc(-c2ccccc2)oc1NCc1cccnc1,107%
15,C#CCn1cnc2c(Nc3cccc(NC(=O)C=C)c3)ncnc21,73.3%
16,O=C(COc1ccc(-c2nc3ccccc3[nH]2)cc1)N=Nc1c(O)[nH]c2ccc(Cl)cc12,93%
17,c1cc2[nH]ncc2cc1-c1nc2ccc3[nH]ncc3c2c2c1CCCC2,7.1% (active)
18,CCn1c(=S)[nH]c2c(=O)n(C)c(=O)n(C)c21,101%
19,C=CCn1c(SCC(=O)Nc2ccc(C(=O)/C=C/c3cc4cc(OC)ccc4nc3Cl)cc2)nnc1-c1ccc(Br)cc1,84.2%
20,O=C1c2cccc3cccc(c23)C(=O)N1N1C(=O)c2cccc3c(N4CCOCC4)ccc(c23)C1=O,101%

# Tested on: HT29 colon
# Test: as above
# Conditions: 10 µM unless noted
row,Compound,growth
1,Cc1ccc(-c2csc(NC(=O)CN3CCN(c4cc5c(cc4F)c(=O)c(C(=O)O)cn5C4CC4)CC3)n2)cc1,0.375% (active)
2,CCOC(=O)c1c(C)c2c(n1C)CSc1cc(C(=O)c3ccccc3)c(=O)[nH]c1-2,108% [100 µM]
3,CC(=O)N(N=Nc1ccccc1)c1cccc2ccccc12,35.2%
4,Cc1ccc(-c2nc(/C=C3/C(=O)Nc4ccccc43)c3ccccn23)cc1,42.3%
5,CC(C)c1ccc(NC(=O)Nc2ccc(NC(=O)CCCC(=O)NOCc3ccccc3)cc2)cc1,79.4%
6,C=C(C)[C@@H]1CC[C@]2(C(=O)OC)CC[C@]3(C)[C@H](CC[C@@H]4[C@@]5(C)C/C(=C/NC(N)=S)C(=O)C(C)(C)[C@@H]5CC[C@]43C)[C@@H]12,71%
7,COc1ccc(/C=C2\COc3ccc(O)c(O)c3C2=O)cc1,42.6%
8,Clc1ccc(CNc2c3ccccc3nc3ccccc23)cc1,15%
9,O=C(Nc1ncc(Cc2ccc(Cl)c(C(F)(F)F)c2)s1)c1ccc2nnsc2c1,57.7%
10,C/C(=C(/c1ccc(Cl)cc1)c1ccc(OCCN2CCCC2)cc1)c1ccc(Cl)cc1,9.33% (active)
11,CC(C)CCNC(=O)Cn1cccc(NC(=O)OCc2ccccc2)c1=O,108%
12,Cc1nc2sc(C(=O)Nc3ccccc3)c(N)c2cc1C(=O)c1ccccc1,22.9%
13,COC(=O)c1c2c(c(C)[n+]([O-])c1C)C(=O)C(NCc1ccc(Cl)cc1)=CC2=O,9.34% (active)
14,CCOC(=O)c1cn2ncnc(Oc3ccc(NC(=O)NC4CCCCC4)c(Cl)c3)c2c1C,81.6%
15,CS(=O)(=O)c1cccc(-c2c(-c3cccc(OS(N)(=O)=O)c3)nc3sccn23)c1,107%
16,O=C(NNc1nccc(Nc2ccc(S(=O)(=O)Nc3ccncc3)cc2)n1)c1ccccc1,94.4%
17,C[C@]12CC[C@@H]3c4ccc(O)c([N+](=O)[O-])c4CC[C@H]3[C@@H]1CCC2=O,95.5%
18,O=C(c1ccc(-c2nc(CSc3nc4ccccc4s3)no2)cc1)N1CCSCC1,40.8%
19,CCS/C(Nc1ccccc1)=C(\C#N)C(=O)N/N=C/c1ccc(Cl)cc1Cl,9.53% (active)
20,c1ccc(C2=NN[C@H](c3cn(-c4ccccc4)nc3-c3ccccc3)C2)cc1,65.2%

row,Compound,growth
1,COc1cc(/C=C\c2cc(/C=C\c3ccc(O)c(OC)c3)n(C(=O)COc3ccc(Cl)cc3Cl)n2)ccc1O,2.93% (active)
2,Cc1ccccc1NC(=O)c1sc2nc(C)c(C(=O)/C=C/c3ccccc3)cc2c1N,-5.48% (active)
3,CC(C)n1cnc2c(=S)nc[nH]c21,118%
4,CCOC(=O)/C=C1\S/C(=N\Nc2cc(=O)[nH]c3ccc(Cl)cc23)N(c2ccccc2)C1=O,102%
5,COc1cc(-c2cc(-c3ccc(N(C)C)cc3)nc(N3CCC(O)CC3)c2C#N)cc(OC)c1OC,2.08% (active)
6,CN1C(=O)/C(=C/c2ccc(C(=O)Nc3ncc(Cc4ccc(Cl)cc4)s3)cc2)SC1=S,20.2%
7,O=C1c2c(c3c4ccccc4[nH]c3c3ccc4ccccc4c23)C(=O)N1CCN1CCCCC1,11.8%
8,O=c1oc2c(cnc3ccccc32)cc1-c1ccsc1,113%
9,Cc1cccc2c1NC(=O)C2(c1ccc(O)cc1)c1ccc(O)cc1,79.2%
10,CC(=O)OCc1nc(C#N)c(N(C)C)o1,99.2%
11,CCN(CC)CCCN1C(=O)c2c(c(C)c3c(oc4cc(O)ccc43)c2C)C1=O,-61.8% (active)
12,CCOC(=O)c1c(C)nc2c(c1N)CC(=O)N2Cc1cc(F)cc(Cl)c1,77.1%
13,COc1ccc2nc(NC(=O)CSc3nnc4n3S(=O)(=O)c3ccccc3N4C)sc2c1,114%
14,CCOP(=O)(OCC)c1nc(-c2ccccc2)oc1NCc1cccnc1,111%
15,C#CCn1cnc2c(Nc3cccc(NC(=O)C=C)c3)ncnc21,90.6%
16,O=C(COc1ccc(-c2nc3ccccc3[nH]2)cc1)N=Nc1c(O)[nH]c2ccc(Cl)cc12,41.2%
17,c1cc2[nH]ncc2cc1-c1nc2ccc3[nH]ncc3c2c2c1CCCC2,4.84% (active)
18,CCn1c(=S)[nH]c2c(=O)n(C)c(=O)n(C)c21,112%
19,C=CCn1c(SCC(=O)Nc2ccc(C(=O)/C=C/c3cc4cc(OC)ccc4nc3Cl)cc2)nnc1-c1ccc(Br)cc1,73.8%
20,O=C1c2cccc3cccc(c23)C(=O)N1N1C(=O)c2cccc3c(N4CCOCC4)ccc(c23)C1=O,107%
